In PubChem BioAssay AID624483 (NMMLSC, 2012):
Out of some 360,000 compounds screened, about 11,000 (3.1%) were called active. About 2% were inconclusive and are not listed. Only a selection was taken, and actives are over-represented in it overall. A number with no mark means an inactive call. No stated cut-off is given here; in the data, active means fluorescence intensity above about 16000; inconclusive means no clear call, values can overlap the other calls; inactive means below that.

Assay: counter-screen for toxin protease inhibitors: compound fluorescence, primary screen, artefact control for toxin protease inhibitor project, biochemical, multiplex microsphere, HTS (AID 624483)
Conditions: compound autofluorescence counterscreen, microsphere flow cytometry; active compounds read high

SMILES | fluorescence intensity
CCOC(=O)Cn1c2c(c(-c3ccccc3OC)cc1=O)CCCC2 | 23500 (active)
CC(=O)Nc1ccccc1C(=O)C(=O)Nc1ccc(F)cc1 | 19600 (active)
O=C(C1CC(=O)N(C2CCCC2)C1)N1CCN(c2cccc(C(F)(F)F)c2)CC1 (stereo not drawn) | 5860
CCCN(CCC)C(=S)Nc1cc(C(=O)OC)ccc1C(=O)OC | 2240
CC(C)(C(=O)N1CCC1(C)C(=O)NS(=O)(=O)c1ccc(Br)cc1)c1ccccc1 (stereo not drawn) | 3370
CCCc1nnc(SCC(=O)Nc2ccc(C(=O)OCC)cc2)o1 | 3670
CCOc1ccc(CCN2C(=O)C(=O)N([C@@H](CC(C)C)CN3CCC[C@H]3CN3C(=O)C(=O)NC[C@@H]3Cc3ccccc3)C[C@@H]2CC(C)C)cc1 | 4830
Brc1ccc(C2CC(c3ccccc3)=Nc3ccccc3N2)cc1 (stereo not drawn) | 2950
O=S(=O)(NC1CCCCC1)c1ccc(F)c2ccccc12 | 17400 (active)
CC1(C(=O)NS(=O)(=O)c2cccc(F)c2)CCN1C(=O)c1cccc2ccccc12 (stereo not drawn) | 2920
COc1cccc2cc(C(=O)N3CCN(C(=O)c4ccccc4)CC3)c(=O)oc12 | 2640
Cc1ccc(-c2csc(N(Cc3ccco3)C(=O)c3cccs3)n2)cc1 | 2850
CCCOc1ccc(C2NC(=O)NC(c3ccccc3)=C2C(C)=O)cc1OCC (stereo not drawn) | 16800 (active)
COc1cccc(C(=O)Nc2cc3c(cc2Br)OCCCO3)c1 | 7110
Cc1ccccc1N1CC(c2nc3ccccc3[nH]2)CC1=O (stereo not drawn) | 20000 (active)
Cn1c(C(=O)NCCCN2CCCCC2)cc2sccc21 | 8510
Cc1cccc(CCNS(=O)(=O)c2ccc3c(c2)NC(=O)CO3)c1 | 6090
Cc1cccc(-n2ncc(Cl)c(Cl)c2=O)c1 | 3990
COC(=O)C1C(=O)NCC1c1ccc(C)cc1 (stereo not drawn) | 15900
CC(Oc1ccc(Cl)cc1)C(=O)OCC(=O)Nc1ncc(Cl)cc1Cl (stereo not drawn) | 2090
CC(C)c1cccc(-c2csc(C(O)c3ccccc3)n2)c1 (stereo not drawn) | 3800
Cc1cc2c(c(=O)n1C)C(C(C)C)C(C#N)=C(N)O2 (stereo not drawn) | 3460
COC(=O)c1ccc(C(=O)OC)c(NC(=S)N2CCCCC2)c1 | 5240
CN1CCN(S(=O)(=O)c2ccc3[nH]cc(C(=O)O)c(=O)c3c2)CC1 | 21500 (active)
COc1cccc(CNc2nc3cc(-c4csc5ccccc45)sc3c(=O)n2C)c1 | 4090
CN(C(=O)CN1C(=O)CCSc2ccc(S(=O)(=O)N3CCCC3)cc21)c1ccccc1 | 5730
CCN(CC(=O)Nc1ccc2c(c1)OCCO2)Cc1cc(=O)oc2cc(C)c(C)cc12 | 10100
CCCCSc1nnc(-c2ccc(C)cc2)o1 | 11000
